Key:
Experiment in all cases: thermal shift delta Tm vs DMSO control; higher = stronger stabilization (binding)
Conditions in all cases: 12.5 µM; protein concentration 2 µM
LOC_OS01G57100-cb003 = system: LOC_OS01G57100-cb003
Procedure, shortened: (§1)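 Rice kinase domain constructs, made in E. coli and purified, were placed in 96-well plates at 2 μM in 19.5 μl of 100 mM potassium phosphate pH 7.5, 150 mM NaCl, 10% glycerol and 5 × SYPRO Orange, with compound in DMSO. A temperature ramp from 25°C to 95°C at 0.05°C/s was used for differential scanning fluorimetry. The melting temperature shift is a triplicate mean compared with DMSO-only protein, derived from Boltzmann fits.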

LOC_OS01G60330-cb001 = system: LOC_OS01G60330-cb001
Procedure, shortened: as §1

LOC_OS01G60700-cb002 = system: LOC_OS01G60700-cb002
Procedure, shortened: as §1

LOC_OS01G63280-cb003 = system: LOC_OS01G63280-cb003
Procedure, shortened: as §1

LOC_OS01G67340-cb003 = system: LOC_OS01G67340-cb003
Procedure, shortened: as §1

LOC_OS01G70970-cb002 = system: LOC_OS01G70970-cb002
Procedure, shortened: as §1

LOC_OS02G07810-cb001 = system: LOC_OS02G07810-cb001
Procedure, shortened: as §1

LOC_OS02G08530-cb003 = system: LOC_OS02G08530-cb003
Procedure, shortened: as §1

LOC_OS02G14120-cb001 = system: LOC_OS02G14120-cb001
Procedure, shortened: as §1

LOC_OS02G17970-cb001 = system: LOC_OS02G17970-cb001
Procedure, shortened: as §1

LOC_OS02G45750-cb003 = system: LOC_OS02G45750-cb003
Procedure, shortened: as §1

LOC_OS02G54510-cb004 = system: LOC_OS02G54510-cb004
Procedure, shortened: as §1

LOC_OS03G04050-cb001 = system: LOC_OS03G04050-cb001
Procedure, shortened: as §1

LOC_OS03G12390-cb001 = system: LOC_OS03G12390-cb001
Procedure, shortened: as §1

LOC_OS03G27990-cb004 = system: LOC_OS03G27990-cb004
Procedure, shortened: as §1

LOC_OS03G50450-cb001 = system: LOC_OS03G50450-cb001
Procedure, shortened: as §1

LOC_OS03G50810-cb003 = system: LOC_OS03G50810-cb003
Procedure, shortened: as §1

LOC_OS04G35114-cb001 = system: LOC_OS04G35114-cb001
Procedure, shortened: as §1

LOC_OS04G38480-cb003 = system: T1, LOC_OS04G38480-cb003
T1 sequence (whole entry): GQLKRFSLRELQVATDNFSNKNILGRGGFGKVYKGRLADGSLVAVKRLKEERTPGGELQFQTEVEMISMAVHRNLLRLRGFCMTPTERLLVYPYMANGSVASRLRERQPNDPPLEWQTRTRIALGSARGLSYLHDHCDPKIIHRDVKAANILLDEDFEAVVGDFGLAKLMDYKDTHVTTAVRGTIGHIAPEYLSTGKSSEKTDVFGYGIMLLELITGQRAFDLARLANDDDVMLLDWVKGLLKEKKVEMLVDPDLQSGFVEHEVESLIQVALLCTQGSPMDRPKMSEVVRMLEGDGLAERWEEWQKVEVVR
Procedure, shortened: as §1

LOC_OS04G41100-cb001 = system: T2, LOC_OS04G41100-cb001
T2 sequence (whole entry): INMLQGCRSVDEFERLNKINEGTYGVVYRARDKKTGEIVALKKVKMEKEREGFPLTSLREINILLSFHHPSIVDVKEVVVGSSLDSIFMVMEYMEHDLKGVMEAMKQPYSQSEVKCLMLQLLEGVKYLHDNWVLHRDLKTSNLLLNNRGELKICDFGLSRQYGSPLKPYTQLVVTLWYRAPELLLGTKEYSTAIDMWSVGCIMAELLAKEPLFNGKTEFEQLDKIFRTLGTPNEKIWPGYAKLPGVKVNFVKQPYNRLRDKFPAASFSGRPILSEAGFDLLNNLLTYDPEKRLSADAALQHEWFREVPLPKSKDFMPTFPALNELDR
Procedure, shortened: as §1
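Note: purified Escherichia coli-expressed rice kinase domain construct.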

Structure (SMILES) | thermal shift delta Tm (LOC_OS01G57100-cb003) | thermal shift delta Tm (LOC_OS01G60330-cb001) | thermal shift delta Tm (LOC_OS01G60700-cb002) | thermal shift delta Tm (LOC_OS01G63280-cb003) | thermal shift delta Tm (LOC_OS01G67340-cb003) | thermal shift delta Tm (LOC_OS01G70970-cb002) | thermal shift delta Tm (LOC_OS02G07810-cb001) | thermal shift delta Tm (LOC_OS02G08530-cb003) | thermal shift delta Tm (LOC_OS02G14120-cb001) | thermal shift delta Tm (LOC_OS02G17970-cb001) | thermal shift delta Tm (LOC_OS02G45750-cb003) | thermal shift delta Tm (LOC_OS02G54510-cb004) | thermal shift delta Tm (LOC_OS03G04050-cb001) | thermal shift delta Tm (LOC_OS03G12390-cb001) | thermal shift delta Tm (LOC_OS03G27990-cb004) | thermal shift delta Tm (LOC_OS03G50450-cb001) | thermal shift delta Tm (LOC_OS03G50810-cb003) | thermal shift delta Tm (LOC_OS04G35114-cb001) | thermal shift delta Tm (LOC_OS04G38480-cb003) | thermal shift delta Tm (LOC_OS04G41100-cb001)
O=C1CCc2c(Oc3ccc4c(c3)[C@@H]3[C@H](O4)[C@H]3c3nc4cc(C(F)(F)F)ccc4[nH]3)ccnc2N1 [Lifirafenib (BGB-283)] | 2.04 °C | 3.33 °C | 1.67 °C | 8.07 °C | 1.66 °C | 0.46 °C | 1.17 °C | 1.38 °C | 2.67 °C | 2.49 °C | 2.06 °C | 5.22 °C | 0.52 °C | 0.76 °C | 0.6 °C | 0.51 °C | 0.57 °C | 0.81 °C | 3.35 °C | 0.63 °C
CCOc1cc(C(=O)N2CCC(N3CCN(C)CC3)CC2)ccc1Nc1ncc2c(n1)N(C1CCCC1)c1ccccc1C(=O)N2C | 1.18 °C | 1.19 °C | 0.58 °C | -0.25 °C | 0.42 °C | 0.05 °C | 0.06 °C | 0.54 °C | -0.51 °C | -0.43 °C | 0.51 °C | -0.24 °C | 0 °C | -0.16 °C | 0.03 °C | 0.49 °C | 0.18 °C | 0.47 °C | 1.8 °C | 0.13 °C
C#Cc1cccc(Nc2ncnc3cc(OC)c(OCCCCCCC(=O)NO)cc23)c1 | 0.24 °C | 0.19 °C | 0.52 °C | 0.06 °C | -0.47 °C | 0.22 °C | 0.79 °C | 0.57 °C | 1.05 °C | 0.31 °C | 2.9 °C | 1.18 °C | -0.05 °C | 2.33 °C | 0.11 °C | 0.09 °C | 1.73 °C | 5.97 °C | 1.01 °C | 0.37 °C
COc1ccc([C@@H]2OC[C@H]3[C@@H]2CO[C@@H]3c2ccc(O[C@@H]3O[C@H](CO)[C@@H](O)[C@H](O)[C@H]3O)c(OC)c2)cc1OC [Forsythin] | 0.47 °C | -0.03 °C | -0.08 °C | -0.19 °C | 0.01 °C | 0.21 °C | -0.9 °C | 0.57 °C | 0.19 °C | -0.6 °C | 0.82 °C | -0.05 °C | 0.35 °C | 0.34 °C | 0.18 °C | 0.11 °C | 0.2 °C | -0.23 °C | -0.32 °C | -0.14 °C
O=C(Nc1ccc(-c2ccnc(Nc3ccc(N4CCOCC4)cc3)n2)cc1)C1CCCN1 (stereo not given) | 0.26 °C | 0.51 °C | 1.22 °C | 0.08 °C | -0.06 °C | 0.39 °C | 0.59 °C | 0.66 °C | 3.38 °C | 0.54 °C | 0.77 °C | 0.47 °C | 0.4 °C | 1.05 °C | 0.29 °C | 0.37 °C | 0.83 °C | 2.26 °C | 1 °C | 0.45 °C
CNC(=O)c1ccc(C)c(-n2c(C)cc(OCc3ccc(F)cc3F)c(Br)c2=O)c1 | 2.4 °C | 0.78 °C | 1.45 °C | 0.3 °C | -0.29 °C | 0.12 °C | 1.25 °C | 0.96 °C | 0.27 °C | 0.83 °C | 0.5 °C | 0.06 °C | 0.28 °C | 0.6 °C | 0.15 °C | 0.27 °C | 0.59 °C | 0.14 °C | 0.62 °C | 0.73 °C

Reference: the supplement of paper PMC9694430
